# PubChem BioAssay (Tox21)
# Values without a mark were called inactive. Results filed as inconclusive are left out. A call without a number means that no potency is given here. Active and inactive are the calls of the source. Unless noted, calls follow the shape of the dose curve; as a rule, active = well fitted curve in the direction sought with a large enough effect in the repeat runs; inconclusive = weak or mixed curves; inactive = no such curve, though single readings can be large; an effect the other way counts as inactive or inconclusive.
# Experiments:
# [1] = qHTS assay to identify small molecule agonists of the androgen receptor (AR) signaling pathway in the presence of an antagonist - cell viability counter screen (AID 1259379);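 also: MDA-kb2 human breast cancer cells carrying an MMTV luciferase reporter; series mostly up to about 92 µM; nearly all actives have a fitted effect of over 25% in size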
# Method in brief: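 In MDA-kb2 cells (human breast carcinoma, MMTV-luciferase), compounds at 15 concentrations plus 3.0uM nilutamide; 16 hr, 37C, 0% CO2; CellTiter-Fluor fluorescence read for viability.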
# [2] = qHTS assay to identify small molecule agonists of the estrogen receptor beta (ER-beta) signaling pathway - cell viability counter screen (AID 1259380); also: nearly all actives have a fitted effect of over 30% in size
# Method in brief: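 Viability of ER-beta-UAS-bla HEK293T cells was determined by CellTiter-Glo luminescence following 16 hr treatment with test compounds at 37C.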
# [3] = qHTS assay to identify small molecule antagonists of the estrogen receptor beta (ER-beta) signaling pathway - cell viability counter screen (AID 1259382);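 also: HEK293T cells carrying ER-beta-UAS-bla reporter stimulated with estradiol; series mostly up to about 92 µM; nearly all actives have a fitted effect of over 55% in size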
# Method in brief: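 Tox21 10K library tested in qHTS format on ER-beta-bla HEK293T cells stimulated with 1nM E2; 16 hr treatment at 37C. Same-well CellTiter-Glo luminescence served as the cell viability measure.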
# [4] = qHTS assay to identify small molecule agonists or antagonists of the thyroid stimulating hormone receptor (TSHR) signaling pathway - wild type cell line counter screen (AID 1259384; calls by dose curve)
# Method in brief: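 Counter screen in untransfected Hek293: compounds (15-point titration, triplicate) plus phosphodiesterase inhibitor Ro20-1724 added after 18 h plating; 30 min RT. Intracellular cAMP via competitive d2/cryptate immunoassay, 1 h incubation.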
# [5] = target: Thyrotropin receptor (Homo sapiens) (UniProt P16473); assay: qHTS assay to identify small molecule antagonists of the thyroid stimulating hormone receptor (TSHR) signaling pathway (AID 1259385; calls by dose curve; also: nearly all actives have a fitted effect of over 20% in size)
# Method in brief: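 Antagonist mode: compound-treated TSHR-expressing HEK293 cells were stimulated with 1.5 ng/mL TSH (final) in presence of Ro20-1724 for 30 min at RT. HTRF cAMP detection after 1 h; each compound tested at 15 concentrations, triplicate.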
# [6] = target: Progesterone receptor (Homo sapiens) (UniProt P06401); assay: qHTS assay to identify small molecule agonists of the progesterone receptor (PR) signaling pathway (AID 1346784; calls by dose curve; also: nearly all actives have a fitted effect of over 30% in size; also: potency is read from the fitted curve at half-maximal effect)
# Method in brief: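 Fluorescence from LiveBLAzer B/G FRET substrate cleavage (2 hr, RT) reported PR activation in PR-UAS-bla HEK 293T cells treated 16 hr at 37C/5% CO2 with compounds; medium contained 2% charcoal-stripped FBS.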
# [7] = qHTS assay to identify small molecule agonists of the estrogen receptor alpha (ER-alpha) signaling pathway in the presence of an antagonist - cell viability counter screen (AID 1259386);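 also: series mostly up to about 92 µM; cells exposed to compounds for 22 h at 37 °C before the viability read; nearly all actives have a fitted effect of over 30% in size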
# Method in brief: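 Fluorescent CellTiter-Fluor viability signal from VM7Luc4E2 cells, with the reagent added during the final hour of a 22hr compound exposure at 37C in the presence of 10.0nM ICI-182,780.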
# [8] = target: Estrogen receptor (Homo sapiens) (UniProt P03372); assay: qHTS assay to identify small molecule agonists of the estrogen receptor alpha (ER-alpha) signaling pathway in the presence of an antagonist (AID 1259383; calls by dose curve; also: top concentration of the series differs between compounds; nearly all actives have a fitted effect of over 15% in size)
# Method in brief: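 In VM7Luc4E2 cells, 4,000 per well, compounds at 15 concentrations were co-incubated 22hr at 37C with 10.0nM final ICI-182,780. Luminescence from the stably transfected 4×ERE-luciferase reporter was recorded 30min after ONE-Glo addition.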
# [9] = target: Androgen receptor (Homo sapiens) (UniProt P10275); assay: qHTS assay to identify small molecule agonists of the androgen receptor (AR) signaling pathway in the presence of an antagonist (AID 1259381; calls by dose curve; also: potency is read from the fitted curve at half-maximal effect; nearly all actives have a fitted effect of over 15% in size)
# Method in brief: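 Here, 15-concentration compound series were pin-transferred onto MDA-kb2 MMTV-luciferase cells already dosed with nilutamide (3.0uM final). After 16hr at 37C, ONE-Glo was added and luminescence read 30min later at room temperature.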
# Sequence of Estrogen receptor (Homo sapiens) (P03372 whole entry, looked up): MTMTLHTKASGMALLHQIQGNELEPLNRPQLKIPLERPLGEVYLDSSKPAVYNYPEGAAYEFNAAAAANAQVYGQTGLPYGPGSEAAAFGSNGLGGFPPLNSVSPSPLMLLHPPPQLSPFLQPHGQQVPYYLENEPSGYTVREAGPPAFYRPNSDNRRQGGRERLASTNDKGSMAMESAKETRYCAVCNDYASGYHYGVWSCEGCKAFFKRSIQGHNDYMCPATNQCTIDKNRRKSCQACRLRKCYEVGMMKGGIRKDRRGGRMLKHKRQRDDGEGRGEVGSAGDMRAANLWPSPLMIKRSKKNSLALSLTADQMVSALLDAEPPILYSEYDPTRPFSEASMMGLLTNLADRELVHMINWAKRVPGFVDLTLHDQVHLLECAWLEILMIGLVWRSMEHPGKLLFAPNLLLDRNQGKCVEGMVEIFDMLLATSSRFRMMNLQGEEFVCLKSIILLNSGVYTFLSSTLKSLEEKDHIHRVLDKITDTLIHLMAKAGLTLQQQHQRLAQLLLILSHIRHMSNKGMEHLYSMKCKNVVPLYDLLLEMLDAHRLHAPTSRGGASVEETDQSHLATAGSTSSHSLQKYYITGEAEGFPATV
# Sequence of Thyrotropin receptor (Homo sapiens) (P16473 whole entry, looked up): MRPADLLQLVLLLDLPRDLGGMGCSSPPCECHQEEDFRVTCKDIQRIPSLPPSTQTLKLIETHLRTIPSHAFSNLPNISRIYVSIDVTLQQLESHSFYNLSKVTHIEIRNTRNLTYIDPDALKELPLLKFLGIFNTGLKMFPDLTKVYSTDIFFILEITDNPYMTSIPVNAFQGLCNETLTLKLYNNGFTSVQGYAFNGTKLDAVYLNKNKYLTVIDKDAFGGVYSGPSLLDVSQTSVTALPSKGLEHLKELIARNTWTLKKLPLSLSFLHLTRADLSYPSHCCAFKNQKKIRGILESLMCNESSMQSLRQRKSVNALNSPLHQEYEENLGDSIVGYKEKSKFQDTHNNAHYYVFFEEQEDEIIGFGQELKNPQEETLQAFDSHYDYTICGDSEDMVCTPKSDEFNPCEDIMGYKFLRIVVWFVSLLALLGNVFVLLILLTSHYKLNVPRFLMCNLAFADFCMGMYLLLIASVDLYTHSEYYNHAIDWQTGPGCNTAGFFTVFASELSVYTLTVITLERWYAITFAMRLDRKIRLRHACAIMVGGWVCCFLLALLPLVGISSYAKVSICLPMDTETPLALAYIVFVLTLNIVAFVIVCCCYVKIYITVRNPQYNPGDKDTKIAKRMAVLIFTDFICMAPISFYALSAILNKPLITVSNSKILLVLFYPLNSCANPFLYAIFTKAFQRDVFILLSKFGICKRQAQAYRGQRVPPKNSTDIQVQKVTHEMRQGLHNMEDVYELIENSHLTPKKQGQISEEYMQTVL
# Sequence of Progesterone receptor (Homo sapiens) (P06401 whole entry, looked up): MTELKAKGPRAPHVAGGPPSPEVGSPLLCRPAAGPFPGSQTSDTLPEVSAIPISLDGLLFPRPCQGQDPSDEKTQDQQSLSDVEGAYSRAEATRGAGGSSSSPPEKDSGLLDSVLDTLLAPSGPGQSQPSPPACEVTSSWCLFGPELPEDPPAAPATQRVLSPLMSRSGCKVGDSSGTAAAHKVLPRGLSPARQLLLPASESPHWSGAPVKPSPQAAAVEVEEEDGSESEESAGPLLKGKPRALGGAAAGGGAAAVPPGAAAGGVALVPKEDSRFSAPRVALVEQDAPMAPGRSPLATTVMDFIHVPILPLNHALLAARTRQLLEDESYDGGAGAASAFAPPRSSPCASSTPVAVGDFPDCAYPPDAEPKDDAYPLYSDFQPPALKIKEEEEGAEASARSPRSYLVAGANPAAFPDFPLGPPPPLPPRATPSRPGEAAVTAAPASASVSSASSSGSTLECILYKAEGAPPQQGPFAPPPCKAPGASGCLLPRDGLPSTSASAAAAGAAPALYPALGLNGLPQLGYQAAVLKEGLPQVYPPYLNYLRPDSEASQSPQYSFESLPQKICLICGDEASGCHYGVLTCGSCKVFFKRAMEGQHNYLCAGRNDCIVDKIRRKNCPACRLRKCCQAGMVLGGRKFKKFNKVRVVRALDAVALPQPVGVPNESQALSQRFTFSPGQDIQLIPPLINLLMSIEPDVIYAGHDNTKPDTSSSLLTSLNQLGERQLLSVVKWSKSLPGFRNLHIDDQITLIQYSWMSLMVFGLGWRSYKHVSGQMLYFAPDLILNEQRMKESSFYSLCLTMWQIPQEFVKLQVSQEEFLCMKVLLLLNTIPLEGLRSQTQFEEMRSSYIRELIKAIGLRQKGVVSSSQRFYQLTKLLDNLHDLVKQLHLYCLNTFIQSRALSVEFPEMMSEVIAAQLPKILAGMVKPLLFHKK
# Sequence of Androgen receptor (Homo sapiens) (P10275 whole entry, looked up): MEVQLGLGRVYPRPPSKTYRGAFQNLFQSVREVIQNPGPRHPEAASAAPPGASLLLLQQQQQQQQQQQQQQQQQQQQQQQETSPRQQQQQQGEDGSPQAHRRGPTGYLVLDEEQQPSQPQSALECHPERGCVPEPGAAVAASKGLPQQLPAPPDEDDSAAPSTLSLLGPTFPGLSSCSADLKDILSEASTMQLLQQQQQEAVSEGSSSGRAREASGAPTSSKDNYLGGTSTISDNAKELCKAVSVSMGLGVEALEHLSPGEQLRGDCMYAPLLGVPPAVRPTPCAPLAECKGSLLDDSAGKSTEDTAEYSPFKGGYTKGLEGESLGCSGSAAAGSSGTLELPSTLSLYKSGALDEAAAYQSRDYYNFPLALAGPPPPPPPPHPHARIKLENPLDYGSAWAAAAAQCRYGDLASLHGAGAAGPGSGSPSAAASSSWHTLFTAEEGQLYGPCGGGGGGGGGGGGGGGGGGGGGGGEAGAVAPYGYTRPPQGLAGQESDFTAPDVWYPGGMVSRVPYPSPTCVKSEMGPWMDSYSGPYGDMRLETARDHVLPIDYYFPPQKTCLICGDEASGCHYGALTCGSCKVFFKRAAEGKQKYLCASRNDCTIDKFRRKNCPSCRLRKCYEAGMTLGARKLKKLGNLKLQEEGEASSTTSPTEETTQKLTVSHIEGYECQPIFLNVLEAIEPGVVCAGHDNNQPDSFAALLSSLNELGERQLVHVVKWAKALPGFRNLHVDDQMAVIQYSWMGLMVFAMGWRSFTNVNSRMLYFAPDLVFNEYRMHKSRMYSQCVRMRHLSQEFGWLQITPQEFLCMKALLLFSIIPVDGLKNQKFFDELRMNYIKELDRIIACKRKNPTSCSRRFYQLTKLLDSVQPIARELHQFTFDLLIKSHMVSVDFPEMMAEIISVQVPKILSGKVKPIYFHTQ
compound,measurement,setting,value
O=C(OCC1(COC(=O)c2cccnc2)CCCC(COC(=O)c2cccnc2)(COC(=O)c2cccnc2)C1O)c1cccnc1,Potency,[1],inactive
same,Potency,[2],inactive
same,outcome,[3],inactive
same,outcome,[4],inactive
same,outcome,[5],inactive
same,Potency,[6],inactive
Cc1ccccc1N=O,Potency,[1],inactive
same,Potency,[2],inactive
same,outcome,[3],inactive
same,outcome,[4],inactive
same,outcome,[5],inactive
same,Potency,[7],inactive
same,Potency,[6],inactive
CCCCNc1ccc(C(=O)OCCN(C)C)cc1,Potency,[1],inactive
same,Potency,[2],inactive
same,outcome,[3],inactive
same,outcome,[4],inactive
same,outcome,[5],inactive
same,Potency,[6],inactive
Cc1cc(NC(=O)C2=C(O)c3ccccc3S(=O)(=O)N2C)no1,Potency,[1],inactive
same,Potency,[2],inactive
same,outcome,[3],inactive
same,outcome,[4],inactive
same,outcome,[5],inactive
same,Potency,[6],inactive
ClCCCl,Potency,[1],inactive
same,Potency,[2],inactive
same,outcome,[3],inactive
same,outcome,[8],inactive
same,Potency,[7],inactive
same,Potency,[6],inactive
CN=C(NC#N)Nc1ccc(C2=NNC(=O)CC2C)cc1 (stereo not given),Potency,[1],inactive
same,Potency,[2],inactive
same,outcome,[3],inactive
same,outcome,[4],inactive
same,outcome,[5],inactive
same,Potency,[7],inactive
same,Potency,[6],inactive
NCCN1CCOCC1,Potency,[1],inactive
same,Potency,[2],inactive
same,outcome,[3],inactive
same,outcome,[4],inactive
same,outcome,[5],inactive
same,Potency,[7],inactive
same,Potency,[6],inactive
C[C@@H](Oc1ccc(CNC(=O)c2cccnc2Oc2ccc3c(c2)OCO3)c(F)c1)C(=O)O,Potency,[1],inactive
same,Potency,[2],inactive
same,outcome,[3],inactive
same,outcome,[8],inactive
same,Potency,[7],inactive
same,Potency,[6],inactive
FC(F)(F)c1ccccc1-n1ccnc1,Potency,[1],inactive
same,Potency,[2],inactive
same,outcome,[3],inactive
same,Potency,[7],inactive
same,Potency,[6],inactive
C[Si](C)=O,"activity change, negative = cytotoxicity",[1],-1.72% [at 8.39 µM]
same,"activity change, negative = cytotoxicity",[2],5.93% [at 8.39 µM]
same,"activity change, negative = cytotoxicity",[3],0.879% [at 8.39 µM]
same,cAMP activity change,[4],-4.18% [at 8.39 µM]
same,"activity change, negative = inhibition",[5],-2.39% [at 8.39 µM]
same,"activity change, negative = cytotoxicity",[7],2.9% [at 8.39 µM]
same,activation,[6],1.46% [at 8.39 µM]
Brc1ccc(-c2ccccc2)cc1,Potency,[1],inactive
same,Potency,[2],inactive
same,outcome,[3],inactive
same,outcome,[4],inactive
same,Potency,[7],inactive
same,Potency,[6],inactive
COC(=O)C1CC(=O)C(C(=O)OC)CC1=O (stereo not given),"activity change, negative = cytotoxicity",[1],2.46% [at 8.39 µM]
same,"activity change, negative = cytotoxicity",[2],-5.74% [at 8.39 µM]
same,"activity change, negative = cytotoxicity",[3],5.88% [at 8.39 µM]
same,cAMP activity change,[4],2.64% [at 8.39 µM]
same,"activity change, negative = inhibition",[5],0.232% [at 8.39 µM]
same,"activity change, negative = cytotoxicity",[7],1.85% [at 8.39 µM]
same,activation,[6],15.8% [at 8.39 µM]
COc1ccc(S(=O)(=O)N2c3ccc(Cl)cc3[C@@](O)(c3ccccc3Cl)[C@H]2C(=O)N2CCC[C@@H]2C(N)=O)cc1OC,Potency,[1],inactive
same,Potency,[2],inactive
same,outcome,[3],inactive
same,outcome,[8],inactive
same,Potency,[7],inactive
same,Potency,[6],inactive
CC1COc2ccccc2N1 (stereo not given),Potency,[1],inactive
same,Potency,[2],inactive
same,outcome,[3],inactive
same,outcome,[4],inactive
same,outcome,[5],inactive
same,Potency,[7],inactive
same,Potency,[6],inactive
C=Cc1ccccn1,Potency,[1],inactive
same,Potency,[2],inactive
same,outcome,[3],inactive
same,outcome,[4],inactive
same,outcome,[5],inactive
same,Potency,[7],inactive
same,Potency,[6],inactive
C=C(C)C(=O)OCCNC(C)(C)C,Potency,[1],inactive
same,Potency,[2],inactive
same,outcome,[3],inactive
same,outcome,[4],inactive
same,outcome,[5],inactive
same,Potency,[7],inactive
same,Potency,[6],inactive
C=C(C)C(=O)OCC(C)(C)COC(=O)C(=C)C,Potency,[1],inactive
same,Potency,[2],inactive
same,outcome,[3],inactive
same,outcome,[8],inactive
same,Potency,[6],inactive
CC[C@H](C)C(=O)O[C@H]1C[C@H](O)C=C2C=C[C@H](C)[C@H](CC[C@@H](O)C[C@@H](O)CC(=O)O)[C@H]21,Potency,[1],inactive
same,Potency,[2],inactive
same,outcome,[3],inactive
same,outcome,[8],inactive
same,Potency,[7],inactive
same,Potency,[6],inactive
CN1C(C)(C)CCCC1(C)C,Potency,[1],inactive
same,Potency,[2],inactive
same,outcome,[3],inactive
same,outcome,[4],inactive
same,outcome,[5],inactive
same,Potency,[7],inactive
same,Potency,[6],inactive
COCCOCCOCCOCCOCCO,Potency,[1],inactive
same,Potency,[2],inactive
same,outcome,[3],inactive
same,outcome,[4],inactive
same,outcome,[5],inactive
same,Potency,[7],inactive
same,Potency,[6],inactive
CC(=O)Nc1ccc(S(=O)(=O)Cl)cc1,Potency,[1],inactive
same,Potency,[2],inactive
same,outcome,[3],inactive
same,Potency,[7],inactive
same,Potency,[6],inactive
O=C1c2cccc3c2[C@H](CCC3)CN1[C@@H]1CN2CCC1CC2,Potency,[1],inactive
same,outcome,[3],inactive
same,outcome,[8],inactive
same,outcome,[4],inactive
same,outcome,[5],inactive
same,Potency,[6],inactive
COc1ccc2c(c1)C(=O)N(CCc1ccc(S(=O)(=O)NC(=O)NC3CCCCC3)cc1)C(=O)C2(C)C,Potency,[1],inactive
same,Potency,[9],21.1 µM (active)
same,outcome,[4],inactive
same,outcome,[5],inactive
same,Potency,[6],5.96 µM (active)
O=C(CCNNC(=O)c1ccncc1)NCc1ccccc1,Potency,[1],inactive
same,Potency,[2],inactive
same,outcome,[4],inactive
same,outcome,[5],inactive
same,Potency,[7],inactive
same,Potency,[6],inactive
CCCOC(OCCC)OCCC,Potency,[1],inactive
same,Potency,[2],inactive
same,outcome,[3],inactive
same,Potency,[7],inactive
same,Potency,[6],inactive
CC1=CCC(C(C)C)=CC1,Potency,[1],inactive
same,Potency,[2],inactive
same,outcome,[3],inactive
same,Potency,[6],inactive
CC(C)CC(C)CC(C)CC(C)COC(=O)c1ccccc1C(=O)OCC(C)CC(C)CC(C)CC(C)C (stereo not given),Potency,[1],inactive
same,Potency,[2],inactive
same,outcome,[4],inactive
same,outcome,[5],inactive
same,Potency,[7],inactive
same,Potency,[6],inactive
